Source: PubChem BioAssay (Tox21)
Unmarked numbers belong to inactive results. Results filed as inconclusive are left out. Where a call stands in place of a potency, no number is given. Active and inactive are the calls of the source. Unless noted, calls come from the whole dose curve; as a rule, active = well fitted curve in the direction sought with a large enough effect in the repeat runs; inconclusive = weak or mixed curves; inactive = no such curve, though single readings can be large; an effect the other way counts as inactive or inconclusive.

Key:
[1] = qHTS assay for small molecule agonists of the p53 signaling pathway (AID 651631; calls by dose curve; note: nearly all actives have a fitted effect of over 15% in size; note: potency is the fitted concentration of half-maximal effect)
Summary of the method: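 Fluorescence intensity from cleaved LiveBLAzer B/G substrate (2 h, room temperature) served as the signal. Beforehand, HCT-116 reporter cells bearing p53 response elements were treated 16 h at 37 °C with DMSO-dissolved compounds.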

[2] = qHTS assay for small molecules that induce genotoxicity in human embryonic kidney cells expressing luciferase-tagged ATAD5 (AID 651632); note: nearly all actives have a fitted effect of over 15% in size
Summary of the method: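 Genotoxicity read-out via ATAD5-luciferase: HEK293T cells, 16 hr compound incubation at 37C, Amplite detection.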

[3] = qHTS assay for small molecule agonists of the p53 signaling pathway - cell viability (AID 651633; calls by dose curve;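 note: p53RE-bla HCT reporter cells with a stable beta-lactamase p53 reporter; series mostly up to about 83 µM; nearly all actives have a fitted effect of over 30% in size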)
Summary of the method: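 Viability counter-read: CellTiter-Glo luminescence (30 min, room temperature) in the same p53RE-bla plates. These plates had been exposed to compounds for 16 h at 37 C.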

[4] = qHTS assay for small molecule disruptors of the mitochondrial membrane potential - cell viability (AID 720634; calls by dose curve;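 note: human HepG2 liver cancer cells; series mostly up to about 83 µM; nearly all actives have a fitted effect of over 20% in size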)
Summary of the method: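 Human hepatoma HepG2 cells were treated for 1 hr with test chemicals, then given m-MPI dye and CellTiter-Glo. Cell viability reflects luminescence proportional to cellular ATP.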

[5] = qHTS assay to test for compound auto fluorescence at 590 nm (red) in HepG2 cells (AID 720674)
Summary of the method: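 Red autofluorescence (Ex/Em 540/590 nm, Rose Bengal sodium equivalents) was measured in HepG2 cells, 2,000 per well in MEM plus 10% FBS, plated overnight at 37 C. Readings were taken 1 hr after adding 23 nL compound or DMSO, at 37 C and 5% CO2.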

[6] = qHTS assay to test for compound auto fluorescence at 535 nm (green) in HepG2 cells (AID 720675)
[7] = qHTS assay to test for compound auto fluorescence at 460 nm (blue) in HEK293 cells (AID 720678)
Summary of the method: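 HEK293 cells (2,000/well, medium with 10% dialyzed FBS) attached 4-5 hr, then exposed to compound overnight at 37C, 5% CO2. Blue fluorescence read at 405/460 nm, with triamterene as reference fluorophore.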

[8] = qHTS assay to test for compound auto fluorescence at 590 nm (red) in HEK293 cells (AID 720679)
Summary of the method: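 HEK293 cells (2,000/well, 10% dialyzed FBS) attached 4-5 hr, then dosed with compound or DMSO and incubated overnight at 37C, 5% CO2. Red fluorescence read at 540/590 nm, Rose Bengal sodium as reference fluorophore.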

[9] = qHTS assay to test for compound auto fluorescence at 535 nm (green) in HEK293 cells (AID 720680)
[10] = qHTS assay to test for compound auto fluorescence at 460 nm (blue) in HEK293 cell free culture (AID 720681)
Summary of the method: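 Blue fluorescence (Ex 405/Em 460 nm, triamterene-equivalent) was read immediately after pin transfer of compound or DMSO into medium (DMEM, 10% FBS) without cells.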

[11] = qHTS assay to test for compound auto fluorescence at 535 nm (green) in HEK293 cell free culture (AID 720682)
Summary of the method: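 Intrinsic compound fluorescence is measured in culture medium containing 10% FBS, with excitation at 485 nm and detection at 535 nm, referenced to fluorescein.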

[12] = qHTS assay to test for compound auto fluorescence at 590 nm (red) in HEK293 cell free culture (AID 720683)
Summary of the method: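 Red-channel autofluorescence of compounds in culture medium (DMEM, 10% FBS), no cells, measured at 540/590 nm. Rose Bengal sodium is the reference fluorophore for equivalence.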

[13] = qHTS assay to test for compound auto fluorescence at 460 nm (blue) in HepG2 cell free culture (AID 720685)
Summary of the method: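 Compound (23 nL) or DMSO pinned into cell-free MEM with 10% FBS; blue fluorescence read at 405/460 nm excitation/emission, expressed as auto-fluorescence equivalency to triamterene.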

[14] = qHTS assay to test for compound auto fluorescence at 535 nm (green) in HepG2 cell free culture (AID 720686)
[15] = qHTS assay to test for compound auto fluorescence at 460 nm (blue) in HepG2 cells (AID 720687)
Summary of the method: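 Blue-channel autofluorescence (Ex/Em 405/460 nm, triamterene-equivalent) was measured after 1 hr compound exposure at 37 C, 5% CO2. Cells were HepG2, plated overnight at 37 C in MEM plus 10% FBS.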

[16] = qHTS assay for small molecules that induce genotoxicity in human embryonic kidney cells expressing luciferase-tagged ATAD5 - cell viability (AID 651634; calls by dose curve; note: nearly all actives have a fitted effect of over 25% in size)
Summary of the method: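 Live-cell protease activity (CellTiter-Fluor, fluorescence) indicates viability. HEK293T cells with luciferase-tagged ATAD5; 15.5 hr compound treatment at 37C.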

[17] = qHTS assay to test for compound auto fluorescence at 590 nm (red) in HepG2 cell free culture (AID 720684)
Summary of the method: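 Plate contents were MEM with 10% FBS plus test compound or DMSO, no cells. Fluorescence was recorded with 540 nm excitation and 590 nm emission.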

[18] = molecular target: Glucocorticoid receptor (Homo sapiens) (UniProt P04150); test: qHTS assay to identify small molecule antagonists of the glucocorticoid receptor (GR) signaling pathway (AID 720692; active = well fitted inhibition curve with a large enough effect in the signal ratio in the repeat runs, not every such curve was filed as active; the % refers to the signal ratio)
Chain of Glucocorticoid receptor (Homo sapiens) (P04150 whole entry, looked up): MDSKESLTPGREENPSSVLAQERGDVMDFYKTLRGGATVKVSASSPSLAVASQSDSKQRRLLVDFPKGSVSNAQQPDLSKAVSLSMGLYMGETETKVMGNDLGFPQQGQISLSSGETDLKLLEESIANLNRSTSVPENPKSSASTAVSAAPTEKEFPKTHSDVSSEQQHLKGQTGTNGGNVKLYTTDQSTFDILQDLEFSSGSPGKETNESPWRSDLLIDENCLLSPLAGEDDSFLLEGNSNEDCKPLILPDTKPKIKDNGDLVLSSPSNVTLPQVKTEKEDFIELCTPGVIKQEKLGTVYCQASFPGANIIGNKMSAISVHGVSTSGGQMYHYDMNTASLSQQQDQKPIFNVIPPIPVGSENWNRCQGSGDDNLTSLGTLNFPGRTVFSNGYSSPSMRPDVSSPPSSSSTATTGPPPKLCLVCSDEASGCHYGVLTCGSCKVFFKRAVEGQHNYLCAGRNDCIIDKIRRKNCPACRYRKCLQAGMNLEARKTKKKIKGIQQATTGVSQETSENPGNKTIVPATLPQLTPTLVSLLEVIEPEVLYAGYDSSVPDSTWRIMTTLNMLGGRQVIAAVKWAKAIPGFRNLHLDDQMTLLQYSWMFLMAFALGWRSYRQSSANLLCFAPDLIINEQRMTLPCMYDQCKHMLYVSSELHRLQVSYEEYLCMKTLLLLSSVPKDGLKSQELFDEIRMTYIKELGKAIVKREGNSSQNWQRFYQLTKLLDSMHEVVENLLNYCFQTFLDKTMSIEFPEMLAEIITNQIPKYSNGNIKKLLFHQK
Summary of the method: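 Fluorescence from cleaved LiveBLAzer B/G FRET substrate reports GRE-driven beta-lactamase in HeLa cells; compounds are tested against 5 nM dexamethasone (final) over 18 h at 37 C, substrate incubation 2 h at room temperature.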

[19] = qHTS assay for small molecule disruptors of the mitochondrial membrane potential (AID 720635); note: potency is the fitted concentration of half-maximal effect
Summary of the method: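 Mitochondrial membrane potential tracked with Mito-MPS dye, red aggregates (ex 540/em 590 nm) against green monomers (ex 490/em 535 nm). Compound treatment 1 hr at 37C, dye 30 min in HepG2.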

[20] = molecular target: Glucocorticoid receptor (Homo sapiens) (UniProt P04150); test: qHTS assay to identify small molecule agonists of the glucocorticoid receptor (GR) signaling pathway (AID 720691; active = well fitted activation curve with a large enough effect in the signal ratio in the repeat runs, not every such curve was filed as active; the % refers to the signal ratio)
Summary of the method: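 Beta-lactamase reporter activity, read as fluorescence intensity, was measured in GR-bla HeLa cells exposed to compounds for 18 h at 37 C and then loaded with LiveBLAzer B/G FRET substrate for 2 h at room temperature.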

SMILES	Potency [1]	Potency [2]	Potency [3]	Potency [4]	outcome [5]	outcome [6]	Potency [7]	outcome [8]	outcome [9]	Potency [10]	outcome [11]	outcome [12]	Potency [13]	outcome [14]	Potency [15]	Potency [16]	outcome [17]	Potency [18]	Potency [19]	Potency [20]
CCCCCc1ccc(N)cc1	inactive	inactive	inactive	inactive	inactive	inactive	inactive	inactive	inactive	inactive	inactive	inactive	inactive	inactive	inactive					
O=C(O)C1CCC(C(=O)O)CC1 (configuration not stated)	inactive	inactive		inactive	inactive	inactive	inactive	inactive	inactive	inactive	inactive	inactive	inactive	inactive	inactive	inactive	inactive	inactive		
Oc1ccc(Sc2ccc(O)cc2)cc1	57.2 µM (active)	inactive		inactive	inactive	inactive	inactive	inactive	inactive	inactive	inactive	inactive	inactive		inactive	inactive	inactive	inactive	18.1 µM (active)	inactive
CC(C)(C)C(=O)OCOP(=O)(COCCn1cnc2c(N)ncnc21)OCOC(=O)C(C)(C)C	inactive	inactive	inactive	inactive	inactive	inactive	inactive	inactive	inactive	inactive	inactive	inactive		inactive	inactive		inactive	inactive		inactive
COc1ccc(C(C)=O)cc1	inactive	inactive		inactive	inactive	inactive	inactive	inactive	inactive	inactive	inactive	inactive	inactive	inactive	inactive	inactive	inactive			
O=S(=O)(O)c1ccc(O)c2ncccc12	inactive	inactive	inactive	inactive	inactive	inactive	inactive	inactive	inactive			inactive	inactive	inactive	inactive		inactive	inactive	inactive	
Cn1c(N)nc2nc[nH]c2c1=O	inactive	inactive		inactive	inactive	inactive	inactive	inactive	inactive	inactive	inactive	inactive			inactive	inactive		inactive		inactive
CC(C)CC=O	inactive	inactive		inactive		inactive	inactive	inactive	inactive	inactive	inactive	inactive		inactive	inactive	inactive	inactive	inactive		inactive
C1CCC2OC2C1 (configuration not stated)	inactive	inactive		inactive	inactive	inactive	inactive	inactive	inactive	inactive		inactive	inactive		inactive	inactive	inactive	inactive	inactive	inactive
